From PubChem BioAssay (EPA / NIEHS) come the findings set out here.

Read-out in experiment [1]: TIMP metallopeptidase inhibitor 1 (TIMP1), TIMP1 (gene 7076)
In words: BSK_hDFCGF_TIMP1: BioMAP Diversity Plus: hDFCGF Assay for TIMP metallopeptidase inhibitor 1 (TIMP1) Biomarker Activity (AID 2283062). Particulars: primary human foreskin fibroblasts; actives raise or lower the signal. In outline: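 Primary human foreskin fibroblasts in the hDFCGF system were dosed with compound for 24 h, then TIMP-1 was measured by ELISA. Activity was fitted bidirectionally relative to DMSO control; parallel SRB staining assessed cytotoxicity.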

Read-out in experiment [2]: Monokine induced gamma interferon (MIG), CXCL9 (gene 4283)
In words: BSK_hDFCGF_MIG: BioMAP Diversity Plus: hDFCGF Assay for Monokine induced gamma interferon (MIG) Biomarker Activity (AID 2283063). The following applies: primary human foreskin fibroblasts; actives raise or lower the signal. In outline: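 ELISA read-out of MIG from primary human dermal fibroblasts 24 h post-dosing. Gain or loss of signal fitted bidirectionally, DMSO as baseline.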

Read-out in experiment [3]: Matrix Metallopeptidase 1 (MMP1), MMP1 (gene 4312)
As to the kind of experiment: BSK_hDFCGF_MMP1: BioMAP Diversity Plus: hDFCGF Assay for Matrix Metallopeptidase 1 (MMP1) Biomarker Activity (AID 2283064). The following applies: primary human foreskin fibroblasts; actives raise or lower the signal. In outline:
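hDFCGF primary fibroblasts (human foreskin); chemical added; 24 h; MMP1 by ELISA; bidirectional fit vs DMSO.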

Read-out in experiment [4]: Vascular cell adhesion molecule 1 (VCAM1), VCAM1 (gene 7412)
In words: BSK_hDFCGF_VCAM1: BioMAP Diversity Plus: hDFCGF Assay for Vascular cell adhesion molecule 1 (VCAM1) Biomarker Activity (AID 2283065).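 As to AC50: VCAM-1 protein level quantified by ELISA after 24 h chemical exposure.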 The following applies: primary human foreskin fibroblasts; actives raise or lower the signal. In outline: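 Primary human foreskin fibroblasts (hDFCGF system) were dosed with chemical and VCAM-1 was measured by ELISA 24 h later. Bidirectional curve fitting used DMSO as negative control and activity baseline.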

Read-out in experiment [5]: Plasminogen activator inhibitor-1 (PAI1), SERPINE1 (gene 5054)
As to the kind of experiment: BSK_hDFCGF_PAI1: BioMAP Diversity Plus: hDFCGF Assay for Plasminogen activator inhibitor-1 (PAI1) Biomarker Activity (AID 2283066). The following applies: primary human foreskin fibroblasts; actives raise or lower the signal. In outline: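 PAI-1 levels, determined by ELISA, served as the endpoint in human foreskin fibroblast cultures exposed to compound for 24 h, with DMSO as baseline.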

Read-out in experiment [6]: Intercellular Adhesion Molecule 1 (ICAM1), ICAM1 (gene 3383)
In words: BSK_KF3CT_ICAM1: BioMAP Diversity Plus: KF3CT Assay for Intercellular Adhesion Molecule 1 (ICAM1) Biomarker Activity (AID 2283067). The following applies: primary human keratinocytes with fibroblasts; actives raise or lower the signal. In outline:
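Human keratinocyte plus foreskin fibroblast primary co-culture was exposed to chemical for 24 h. ICAM-1 was then quantified by ELISA, and the data were fit bidirectionally against DMSO as the negative control and baseline.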

Read-out in experiment [7]: Interferon-gamma inducible Protein 10 (IP10), CXCL10 (gene 3627)
In words: BSK_KF3CT_IP10: BioMAP Diversity Plus: KF3CT Assay for Interferon-gamma inducible Protein 10 (IP10) Biomarker Activity (AID 2283068). Particulars: primary human keratinocytes with fibroblasts; actives raise or lower the signal. In outline:
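ELISA read-out of IP-10 after 24 h chemical dosing of human skin primary co-culture (keratinocytes, foreskin fibroblasts). Gain or loss of signal relative to DMSO, bidirectional curve fit.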

A short description of experiment [8]: BSK_KF3CT_SRB: Viability Assessment in the BioMAP Diversity Plus: KF3CT Assay (AID 2283069).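 Also: total protein by sulforhodamine B staining as a cytotoxicity measure; read 24 h after compound addition; fitted for both signal gain and loss against DMSO baseline.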 Particulars: primary human keratinocytes with fibroblasts. In outline:
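Keratinocytes co-cultured with foreskin fibroblasts (human primary); chemical added, 24 h; fix 10% TCA, stain 0.1% SRB, A560. Bidirectional fit vs DMSO.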

Read-out in experiment [9]: Interleukin-1 alpha (IL1a), IL1A (gene 3552)
As to the kind of experiment: BSK_KF3CT_IL1a: BioMAP Diversity Plus: KF3CT Assay for Interleukin-1 alpha (IL1a) Biomarker Activity (AID 2283070). Particulars: primary human keratinocytes with fibroblasts; actives raise or lower the signal. In outline: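 Chemicals were dosed onto co-cultured human keratinocytes and foreskin fibroblasts, IL-1a was quantified by ELISA at 24 h, and activity was fitted in both directions relative to DMSO controls.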

Read-out in experiment [10]: TIMP metallopeptidase inhibitor 2 (TIMP2), TIMP2 (gene 7077)
As to the kind of experiment: BSK_KF3CT_TIMP2: BioMAP Diversity Plus: KF3CT Assay for TIMP metallopeptidase inhibitor 2 (TIMP2) Biomarker Activity (AID 2283071). The following applies: primary human keratinocytes with fibroblasts; actives raise or lower the signal. In outline: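 Keratinocyte–fibroblast co-culture, 24 h exposure; TIMP-2 ELISA, DMSO-normalised bidirectional fit. Parallel SRB (0.1%, TCA-fixed, 560 nm) total-protein staining gauges cytotoxicity.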

Read-out in experiment [11]: Transforming growth factor beta 1 (TGFb1), TGFB1 (gene 7040)
As to the kind of experiment: BSK_KF3CT_TGFb1: BioMAP Diversity Plus: KF3CT Assay for Transforming growth factor beta 1 (TGFb1) Biomarker Activity (AID 2283072). Particulars: primary human keratinocytes with fibroblasts; actives raise or lower the signal. In outline:
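Signal changes in either direction, relative to DMSO, define activity here. TGF-b1 is read by ELISA from a human keratinocyte-fibroblast co-culture 24 h post-dose.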

Read-out in experiment [12]: C-C motif chemokine 2 (Homo sapiens) (UniProt P13500)
In words: BSK_KF3CT_MCP1: BioMAP Diversity Plus: KF3CT Assay for Monocyte Chemoattractant Protein 1 (MCP1/CCL2) Biomarker Activity (AID 2283073). The following applies: primary human keratinocytes with fibroblasts; actives raise or lower the signal. In outline:
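Human keratinocyte plus foreskin fibroblast primary co-culture exposed to chemical for 24 h. MCP-1 levels measured by ELISA. Bidirectional curve fitting relative to DMSO negative control as baseline.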

Read-out in experiment [13]: Matrix Metallopeptidase 9 (MMP9), MMP9 (gene 4318)
As to the kind of experiment: BSK_KF3CT_MMP9: BioMAP Diversity Plus: KF3CT Assay for Matrix Metallopeptidase 9 (MMP9) Biomarker Activity (AID 2283074).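 As to AC50: MMP9 protein level quantified by ELISA in the co-culture.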 Particulars: primary human keratinocytes with fibroblasts; actives raise or lower the signal. In outline:
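Human keratinocyte/foreskin fibroblast co-culture; compound added; 24 h; MMP-9 by ELISA; bidirectional fit vs DMSO baseline.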

Read-out in experiment [14]: urokinase plasminogen activator (uPA), PLAU (gene 5328)
As to the kind of experiment: BSK_KF3CT_uPA: BioMAP Diversity Plus: KF3CT Assay for urokinase plasminogen activator (uPA) Biomarker Activity (AID 2283075). The following applies: primary human keratinocytes with fibroblasts; actives raise or lower the signal. In outline: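 ELISA readout of uPA, analyzed for signal gain or loss relative to DMSO, from a human primary keratinocyte–foreskin fibroblast co-culture measured 24 h after chemical treatment.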

Read-out in another experiment: CD40, CD40 (gene 958)
In words: BSK_LPS_CD40: BioMAP Diversity Plus: LPS Assay for CD40 Biomarker Activity (AID 2283076). The following applies: primary human HUVEC with PBMC; actives raise or lower the signal. In outline: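 Primary human umbilical vein endothelial cells co-cultured with peripheral blood mononuclear cells, LPS-stimulated, were dosed with chemical and read 24 h later. CD40 levels were measured by ELISA and fitted bidirectionally against DMSO as negative control and baseline.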

Read-out in experiment [15]: E-selectin (Homo sapiens) (UniProt P16581)
As to the kind of experiment: BSK_LPS_Eselectin: BioMAP Diversity Plus: LPS Assay for Eselectin Biomarker Activity (AID 2283077). The following applies: primary human HUVEC with PBMC; actives raise or lower the signal. In outline:
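Human umbilical vein endothelial cells co-cultured with peripheral blood mononuclear cells under LPS stimulation; E-selectin measured by ELISA 24 h after chemical dosing. Activity fitted bidirectionally against DMSO as negative control and baseline.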

Read-out in experiment [16]: Interleukin-8 (IL8), CXCL8 (gene 3576)
In words: BSK_LPS_IL8: BioMAP Diversity Plus: LPS Assay for Interleukin-8 (IL8) Biomarker Activity (AID 2283078). Particulars: primary human HUVEC with PBMC; actives raise or lower the signal. In outline: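 Human umbilical vein endothelial cells co-cultured with PBMC were stimulated with LPS; IL-8 levels were measured by ELISA 24 h after chemical dosing. Activity was fitted bidirectionally against DMSO as negative control and baseline.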

Experiment [17] can be described thus: BSK_LPS_SRB: Viability Assessment in the BioMAP Diversity Plus: LPS Assay (AID 2283079).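 Also: total protein by sulforhodamine B absorbance as a cytotoxicity measure; measured one day after compound addition; fitted in both directions against DMSO so loss or gain of signal counts.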 Particulars: primary human HUVEC with PBMC. In outline:
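Human umbilical vein endothelial cells co-cultured with PBMC (LPS system) were dosed for 24 h. Total protein was stained with 0.1% sulforhodamine B after 10% TCA fixation, read at 560 nm, and fitted bidirectionally against DMSO baseline.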

Read-out in experiment [18]: Monocyte Chemoattractant Protein-1 (MCP1), CCL2 (gene 6347)
As to the kind of experiment: BSK_LPS_MCP1: BioMAP Diversity Plus: LPS Assay for Monocyte Chemoattractant Protein-1 (MCP1) Biomarker Activity (AID 2283081).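 As to AC50: co-culture stimulated with LPS; secreted MCP-1 protein quantified by ELISA in culture supernatant.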 Particulars: primary human HUVEC with PBMC; actives raise or lower the signal. In outline:
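HUVEC plus PBMC co-culture (human primary cells, LPS system) exposed to test chemical for 24 h; MCP-1 measured by ELISA. Bidirectional curve fitting against DMSO baseline; parallel SRB total-protein staining flags overt cytotoxicity.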

Read-out in experiment [19]: Interleukin-1 alpha (IL1a), IL1A (gene 3552)
In words: BSK_LPS_IL1a: BioMAP Diversity Plus: LPS Assay for Interleukin-1 alpha (IL1a) Biomarker Activity (AID 2283080). Particulars: primary human HUVEC with PBMC; actives raise or lower the signal. In outline: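 Human umbilical vein endothelial cells co-cultured with peripheral blood mononuclear cells were LPS-stimulated and exposed to test chemicals for 24 h. IL-1 alpha was quantified by ELISA, with bidirectional curve fitting against DMSO as the negative control and baseline.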

Active and inactive are the calls of the source. The calls were made as follows: active = hit-call score of the fitted dose curve at least 0.9, where 1 is the maximum; inactive = score below 0.9.

Sequence of E-selectin (Homo sapiens) (P16581 whole entry, looked up): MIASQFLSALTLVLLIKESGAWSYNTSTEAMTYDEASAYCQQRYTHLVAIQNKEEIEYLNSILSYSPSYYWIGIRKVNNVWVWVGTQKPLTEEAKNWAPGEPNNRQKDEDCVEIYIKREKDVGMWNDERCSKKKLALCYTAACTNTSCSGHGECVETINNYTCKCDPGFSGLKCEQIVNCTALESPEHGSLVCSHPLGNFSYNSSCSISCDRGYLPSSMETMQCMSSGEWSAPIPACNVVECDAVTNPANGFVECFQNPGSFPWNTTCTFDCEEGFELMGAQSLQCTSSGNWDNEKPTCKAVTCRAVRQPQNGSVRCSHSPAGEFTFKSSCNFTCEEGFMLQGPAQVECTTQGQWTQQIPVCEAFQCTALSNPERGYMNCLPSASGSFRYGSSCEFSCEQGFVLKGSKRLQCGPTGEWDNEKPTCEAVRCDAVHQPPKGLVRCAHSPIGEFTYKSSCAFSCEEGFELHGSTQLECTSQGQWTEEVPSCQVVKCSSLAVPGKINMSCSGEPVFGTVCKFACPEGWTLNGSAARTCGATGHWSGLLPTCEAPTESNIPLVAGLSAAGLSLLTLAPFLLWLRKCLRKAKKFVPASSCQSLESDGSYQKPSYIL

By AC50 is commonly meant the midpoint of the concentration-response curve, whichever way the signal moves. In the case of `CC(C)(C)c1cc(/C=C2\SC(N)=NC2=O)cc(C(C)(C)C)c1O`, the half-maximal activity concentration (AC50) in [1] was 31 µM (active); in [2], 14.2 µM (active); in experiment [3], 20 µM (active); in experiment [4], 15.6 µM (active); in experiment [5] it was 20 µM (active); in experiment [7] it was 9.94 µM (active). Also, the half-maximal activity concentration (AC50) in experiment [8] was 7.93 µM (active); in experiment [10], 11.5 µM (active); in [11] it was 12.8 µM (active); in experiment [12], 6.59 µM (active); in experiment [13], 9.79 µM (active); in experiment [14], 12.5 µM (active). Further, the half-maximal activity concentration (AC50) with CD40, CD40 (gene 958) was 13 µM (active); in experiment [15] it was 27.2 µM (active); in experiment [16] it was 20 µM (active); in [17] it was 26.4 µM (active); in experiment [18], 26.9 µM (active). Besides, the result in experiment [6] and in [9] was inactive.

Take `CCCCCCCCN(C)CCCCCCCC`: the outcome in experiment [1], in [2], in experiment [3], in [4], in experiment [5] and in experiment [6] was inactive. Further, the outcome in experiment [7], in experiment [8], in experiment [9], in experiment [10], in experiment [11] and in experiment [12] was inactive. For the same molecule, the outcome was “inactive” in experiment [13]; “inactive” in experiment [14]; “inactive” with CD40, CD40 (gene 958); “inactive” in experiment [15]; “inactive” in [16]; “inactive” in experiment [17]. Further, the result in [19] and in experiment [18] was inactive.

Take `OC12N=C(c3ccccc3)SC1Cc1cc(Cl)ccc12` (stereo not drawn): the outcome in experiment [1], in experiment [2], in experiment [3], in experiment [4], in experiment [5] and in experiment [6] was inactive. Further, the outcome in experiment [7], in experiment [8], in experiment [9], in experiment [10], in experiment [11] and in experiment [12] was inactive. For the same molecule, the result in experiment [13], in experiment [15], in [16], in [17] and in experiment [18] was inactive. In addition, the half-maximal activity concentration (AC50) with CD40, CD40 (gene 958) is 16.8 µM (active); in [19], 25.3 µM (active).

For the molecule `O=C(O)c1ccccc1-n1cc(C(=O)O)c(=O)c2cc(Nc3c(F)cc(F)cc3Cl)c(Cl)cc21`, the outcome in experiment [1], in experiment [2], in [3], in [4], in experiment [5] and in [6] was inactive. In addition, the outcome in experiment [7], in experiment [8], in experiment [9], in [10], in experiment [11] and in [12] was inactive. Further, the outcome in experiment [13] was “inactive”; in experiment [14] it was “inactive”; with CD40, CD40 (gene 958), “inactive”; in experiment [15] it was “inactive”; in experiment [16], “inactive”; in experiment [17], “inactive”. In addition, the result in [19] and in experiment [18] was inactive.

For `Cc1cc2c(cc1C(F)(F)F)N(C(=O)Nc1ccc(Oc3cccnc3C)nc1)CC2`, the outcome in [1], in [2], in [3], in experiment [4], in experiment [5] and in experiment [6] was inactive. Further, the result in [12], in experiment [15], in [17] and in experiment [18] was inactive. The concentration at half-maximal activity (AC50) in experiment [7] is 29.9 µM (active); in experiment [8], 26.4 µM (active); in [9], 15.5 µM (active); in experiment [10], 23.8 µM (active); in experiment [11] it was 23.6 µM (active); in experiment [13], 29.8 µM (active). The AC50 in experiment [14] was 29.2 µM (active); with CD40, CD40 (gene 958), 12.1 µM (active); in [16] it was 2.7 µM (active); in experiment [19], 3.65 µM (active).
